Compounds with a hit are over-represented: about 1.1% of the library has one in this group of screens.
HTR5A ag – HTR5A agonism, opioid heterodimer counter-screen; HTR5A agonist assay, luminescence, cell-based; AID 504692; P47898; activation, % at 9.3 µM; 340,000 tested, 0.61% active; in the data active means activation mostly above about 9.5%, no sharp cut-off; inactive means mostly below about 7.6%;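 further: 0% = cells with vehicle only and 100% = reference agonist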
Target sequence (P47898 whole entry, looked up): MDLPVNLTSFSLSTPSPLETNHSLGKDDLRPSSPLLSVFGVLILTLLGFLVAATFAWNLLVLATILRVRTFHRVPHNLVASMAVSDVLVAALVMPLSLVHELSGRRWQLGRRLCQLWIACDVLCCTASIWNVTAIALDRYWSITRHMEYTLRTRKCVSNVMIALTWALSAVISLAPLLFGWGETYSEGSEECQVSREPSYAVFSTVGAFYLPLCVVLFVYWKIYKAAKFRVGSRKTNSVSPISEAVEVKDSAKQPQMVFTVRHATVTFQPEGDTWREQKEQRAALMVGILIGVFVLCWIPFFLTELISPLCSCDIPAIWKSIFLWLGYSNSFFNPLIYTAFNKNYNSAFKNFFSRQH
MOR-DOR inv ag – inverse agonists of human mu-delta opioid receptor heterodimerization; cell-based MOR-DOR heterodimer luminescence, inverse agonism; AID 504357; 340,000 tested, 0.21% active; inhibition, % at 9.3 µM; P35372+P41143; in the data active means inhibition above about 22%, passing the limit was not always enough;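 further: 0% = cells with DMSO and 100% = wells without cells with DMSO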
HTR5A inv ctr – counter-screen for OPRM1-OPRD1 inverse agonists: human HTR5A inverse agonism | P47898 | HTR5A cell line, luminescence | 340,000 tested, 0.083% active | inhibition, % at 9.3 µM | AID 504634; in the data active means inhibition mostly above about 23%, no sharp cut-off; inactive means mostly below about 18%;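 further: 0% = cells with DMSO and 100% = no-cell wells with DMSO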
OPRM1-OPRD1 ag – OPRM1-OPRD1 heterodimerization agonism. activation, % at 9.3 µM. 340,000 tested, 0.3% active. cells, luminescence. P35372+P41143; in the data active means activation above about 18%;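 further: 0% = vehicle-treated cells and 100% = reference agonist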
MOR-DOR inv conf – OPRM1-OPRD1 heterodimer inverse agonism, confirmation; 580 tested, 20% active; inhibition, % at 9.3 µM; AID 504900; cells expressing OPRM1/OPRD1 heterodimer, luminescence; shares compounds with MOR-DOR inv ag; in the data active means inhibition above about 32%;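 further: 0% = cells with DMSO and 100% = wells lacking cells with DMSO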
HTR5A inv ctr2 – counter-screen for OPRM1-OPRD1 inverse agonists: human HTR5A inverse agonism. inhibition, % at 9.3 µM. shares compounds with MOR-DOR inv ag. HTR5A-expressing cells, luminescence. 580 tested, under 10 active; call rule not given here;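 further: 0% = cells with DMSO and 100% = no-cell wells with DMSO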
The depositor's hits bear a star; i = inactive; x = no result shown.

SMILES	HTR5A ag	MOR-DOR inv ag	HTR5A inv ctr	OPRM1-OPRD1 ag	MOR-DOR inv conf	HTR5A inv ctr2
O=C(Nc1ccc(F)cc1)c1ccc2c(=O)n(CC3CCCO3)c(=S)[nH]c2c1 (configuration not stated)	1.1	-29.1	9.2	4.7	x	x
ON(Cc1c(F)cccc1Cl)Cc1c(F)cccc1Cl	-4.2	35.1*	1.9	-7.0	70.1*	9.3
COc1ccc(NC(=O)CSc2nc(=O)n(CCN(C)C)c3c2CCCC3)cc1OC	8.1	11.4	-11.8	-1.8	x	x
O=C(Nc1ccc(Cl)cc1)C(Cl)C(=O)c1ccccc1 (configuration not stated)	-2.8	36.5*	7.6	-6.9	-384.8	-3.1
Cc1ccc(-n2[nH]c(C)c(C=Nc3ccc4[nH]c(=O)[nH]c4c3)c2=O)cc1	1.3	-33.8	-3.5	5.6	x	x
O=C(O)C(Cc1ccc(F)cc1)c1ccccc1 (configuration not stated)	1.7	11.4	-6.2	-2.4	x	x
Cc1c(C(=O)N/N=C/c2ccncc2)nnn1-c1nonc1N	3.6	13.3	-9.0	-2.4	x	x
COc1cc([N+](=O)[O-])cc(/C=N/NC(=O)c2ccc(C)nc2)c1O	-2.3	21.8*	8.0	-3.8	i	-30.1
CCc1ccccc1S(=O)(=O)Cc1ccc(C(=O)NCc2ccc3c(c2)OCO3)o1	-5.1	0.5	14.2	-0.1	x	x
CNc1sc(C(=O)c2ccccc2F)c(N)c1-c1nc2ccccc2s1	-5.8	48.4*	22.7	-9.3	-54.1	-22.9
CCC(OC(=O)C(C)N1C(=O)C(=O)c2ccccc21)C(=O)Nc1ccccc1OC (configuration not stated)	-3.8	48.2*	1.9	-7.6	10.3	4.2
O=C1C(=O)N(Cc2cccc([N+](=O)[O-])c2)c2ccccc21	1.0	51.6*	17.5	-10.3	17.3	12.9
Cc1ccc(C(=O)NCC(=O)OCC(=O)c2ccc(C)c([N+](=O)[O-])c2)cc1	-2.6	51.0*	7.4	-9.9	42.4*	19.2
Cn1nnc(NC(=S)NC(=O)c2cccc3c(Br)cccc23)n1	-4.4	33.1*	17.8	-6.2	-4.3	-4.9
O=C(NCCS(=O)(=O)NC1CCCCC1)c1ccc2c(c1)OCO2	-4.2	4.3	12.7	-0.7	x	x
Cc1nc(-n2[nH]c3c(c2=O)CCCC3)[nH]c(=O)c1Cc1ccccc1	-5.8	37.3*	28.3	-6.0	7.5	4.6
Cc1cc(C(=O)NNc2ccc(Cl)cc2)no1	3.4	35.1*	12.2	-6.9	23.0	9.0
O=S1(=O)N=C(N=Nc2c(O)[nH]c3ccccc23)c2ccccc21	-1.8	24.6*	16.5	-3.6	-4.1	5.0
CC(=O)CCC(=O)NC1CCCc2c1cnn2-c1ccc(C(C)(C)C)cc1 (configuration not stated)	-2.0	-1.0	6.8	0.2	x	x
COc1ccc2c(c1)C(=O)C(=O)N2	-8.9	63.0*	30.9*	-12.0	-44.5	-107.5
Cc1cc(C(=O)CS(=O)(=O)c2ccc(Cl)cc2)cc(C)c1O	-0.1	18.3	0.6	-3.2	x	x
Cc1ccc(OC(=O)c2cccc([N+](=O)[O-])c2)c(-n2nc3ccccc3n2)c1	-2.2	14.9	5.8	-2.5	x	x
Cc1sc(NC(=O)CSc2nnc(N)s2)c(C#N)c1C	-4.3	-0.6	-3.3	0.1	x	x
CN(C)S(=O)(=O)c1cc(NC(=O)COC(=O)CC2Sc3ccccc3NC2=O)ccc1Cl (configuration not stated)	-2.9	-1.4	10.3	0.3	x	x
CC1(C)CC(=O)CC(C2(O)C(=O)N(Cc3ccccc3)c3ccccc32)O1 (configuration not stated)	-6.0	34.1*	15.5	-6.2	19.7	8.8
SMILES	HTR5A ag	MOR-DOR inv ag	HTR5A inv ctr	OPRM1-OPRD1 ag	MOR-DOR inv conf	HTR5A inv ctr2
FC(F)(F)Oc1ccc(Nc2nc(N3CCOCC3)nc(N3CCOCC3)n2)cc1	4.1	-9.4	-26.2	1.9	x	x
O=C1C(=O)N(CCCc2ccccc2)c2ccccc21	-2.7	43.4*	5.5	-8.7	90.3*	1.8
O=C(NC1CCCCC1)c1ccc([N+](=O)[O-])o1	4.4	-25.4	-7.4	4.0	x	x
NNc1nc(-c2ccccc2)cc(-c2ccc(Br)cc2)n1	-10.7	69.8*	-18.2	-14.0	78.3*	25.4
O=C1c2ccccc2-c2nc3ccccc3nc21	-6.3	79.4*	10.1	-16.1	-437.0	-9.9
Cc1ccccc1-n1c(=O)n(Cc2ccccc2)c(=O)c2[nH]cnc21	-7.9	19.3	3.5	-3.7	x	x
CC(=O)c1ccc(OCCCC(=O)N2CCN(S(=O)(=O)c3ccc(C)cc3C)CC2)cc1	0.8	-9.6	-2.1	1.4	x	x
CCc1cc2c(COC(=O)c3cc(S(=O)(=O)N4CCOCC4)ccc3F)cc(=O)oc2cc1O	-0.2	11.9	0.5	-3.0	x	x
Nc1c(Cl)ncnc1N/N=C/c1ccc2ccccc2n1	-1.7	32.5*	6.4	-6.3	16.2	7.5
COc1ccc(-c2nc(=S)c3c(n2Cc2cccnc2)CC(C)(C)OC3)cc1	0.8	33.1*	-23.3	-6.5	42.2*	4.7
O=C(O)CN1C(=O)C(=O)N(Cc2ccc(Cl)c(Cl)c2)C1=O	3.9	15.5	-14.8	-3.5	x	x
CCOC(=O)C1Oc2ccccc2C(C(=O)OC)=C1C(=O)OC (configuration not stated)	2.0	40.4*	-8.0	-8.3	i	-4.2
NS(=O)(=O)c1ccc(N=C2C(=O)Nc3ccccc32)cc1	-2.5	64.4*	6.5	-11.6	27.0	-6.7
CCOC(=O)C1CCCN(C(=O)c2cc(S(=O)(=O)N3CCCCC3)ccc2C)C1 (configuration not stated)	-1.6	8.0	4.4	-1.5	x	x
Cc1ccc2c(c1)C(=O)C(=O)N2CC(=O)Nc1ccccc1NC(=O)c1ccccn1	-0.7	46.6*	2.0	-8.8	i	-5.4
COc1ccccc1C(CNC(=O)c1cccc(NS(=O)(=O)c2ccc(C)c(F)c2)c1)N(C)C (configuration not stated)	0.7	-43.6	-2.0	6.8	x	x
CCOc1ccc(CN2CCN(CC(O)Cn3c4ccccc4c4ccccc43)CC2)cc1 (configuration not stated)	7.7	-6.6	2.7	1.2	x	x
Cc1c(C(=O)N(Cc2ccccc2Cl)C2CCS(=O)(=O)C2)oc2ccccc12 (configuration not stated)	-1.8	-66.1	5.5	11.2	x	x
CN(C1CCCCC1)S(=O)(=O)CCNC(=O)c1ccccc1	1.7	5.3	-4.2	-1.0	x	x
Cc1noc(C)c1S(=O)(=O)NCc1cccc(Cl)c1	-1.9	10.6	4.9	-2.7	x	x
CCN1CCN(C(=O)CN2C(=O)COc3ccc(C)cc32)CC1	-4.0	12.2*	12.1	-1.5	i	-18.9
CCOC(=O)CN1C(=O)C(=O)c2cccc(C)c21	-8.7	75.4*	24.5	-14.6	i	-107.6
CCc1ccccc1N(CC(=O)NC(C)(C)CC)C(=O)CCC(=O)Nc1nccs1	1.4	3.0	-4.8	-0.6	x	x
